Measured values as given in ChEMBL document CHEMBL1157539, “Thousands of chemical starting points for antimalarial lead identification” (Nature, 2010).

System: Plasmodium falciparum
Test: GSK_TCMDC: Inhibition of Plasmodium falciparum Dd2 in whole red blood cells, using parasite LDH activity as an index of growth. Test compounds present at 2uM
Format: functional

Row | SMILES | Inhibition [%]
1 | OC(CNc1ccnc(Nc2ccc(Cl)cc2)n1)c1ccc(C(F)(F)F)cc1 (stereo not drawn) | 94
2 | CCCC(C)N(Cc1ccc(C(C)(C)C)cc1)C(=O)c1cccc(OC)c1 (stereo not drawn) | 89
3 | Cc1ccc(-n2nc3ccc(NC(=O)c4ccc([N+](=O)[O-])o4)cc3n2)cc1C | 95
4 | CCCC1(C)CSc2ccccc2C(c2ccccc2)N1 (stereo not drawn) | 2
5 | CC(=O)Nc1ncc(C(=O)Nc2cccc(-c3ccc(-c4nc5cc(C(F)(F)F)ccc5[nH]4)s3)c2)s1 | 99
6 | CC(=O)c1ccc(-c2ccc(C(=O)NCCCCN3CCC(c4ccc5c(c4O)CCCC5)CC3)cc2)cc1 | 83
7 | O=C(Nc1nc2cc(S(=O)(=O)NCCc3cccc(F)c3)ccc2n1CCCn1ccnc1)c1ccc(Cl)cc1.O=C(O)C(F)(F)F | 8
8 | Cc1cc(N/N=C/c2cccc([N+](=O)[O-])c2)c2cc(F)ccc2n1 | 99
9 | O=C(Cc1n[nH]c(=O)c2ccccc12)Nc1cccc(C(=O)Nc2cccc(C(F)(F)F)c2)c1 | 90
10 | Cc1ccc(Nc2nc(C)cc(NC3CCCC3)n2)cc1 | 89
11 | Nc1nccc2ccc(-c3ccc4nccn4c3)cc12.O=C(O)C(F)(F)F | 100
12 | Cc1nc2nc(N)nc(N)c2c(C)c1Cc1ccc(C(F)(F)F)cc1.Cl | 22
13 | Cc1cc(NCC(c2ccccc2)c2ccccc2)nc(NCC2CCCCC2)n1 | 93
14 | COc1ccc2nccc(N3CCC(CCNCc4cc5c(cn4)OCCO5)CC3)c2c1.Cl | 99
15 | COc1ccc(N(C)Cc2cnc3nc(N)nc(N)c3n2)cc1 | 0
16 | Br.CC1(C)NC(N)=NC(=N)N1OCCCOc1cc(Cl)ccc1Cl | 96
17 | O=C(O)C(F)(F)F.O=S(=O)(NCCN1CCCC1)c1cccc(-c2cccc(CNCCc3cccs3)c2)c1 | 45
18 | COc1ccc(-c2ccc(NC(=O)c3ccc(C#N)cc3)cc2)cc1CN1CCN(C)CC1.O=C(O)C(F)(F)F | 49
19 | COc1cc(NC(=O)C(c2ccc(Cl)cc2)C(C)C)cc(OC)c1OC (stereo not drawn) | 100
20 | COc1ccc(Br)cc1C1C2C(=O)N(c3ccc(Br)cc3)C(=O)C2C2(C(=O)O)CC(OCc3ccccc3)CN12 (stereo not drawn) | 99

Row | SMILES | Inhibition [%]
21 | CC(Cc1ccc(COc2ccc(CC(CO)NCCc3cccc(Cl)c3)cc2)cc1)NCCc1cccc(Cl)c1.Cl (stereo not drawn) | 86
22 | Cc1cnc(CN(Cc2ccc(-c3ccc(CNCCc4ccc(S(C)(=O)=O)cc4)cn3)cc2)C(=O)c2nn(-c3ccccc3)nc2C)cn1.O=C(O)C(F)(F)F | 21
23 | CC(C)c1cccc(OCC2CCN(c3ccc(C(=O)Nc4ccccc4)cn3)CC2)c1 | 90
24 | CC(=O)Nc1nc(C(=O)Nc2cccc(-c3ccc(-c4nc5ccccc5[nH]4)cc3)c2)cs1 | 60
25 | CC(C)c1ccc(CN2CCC(CNC(=O)c3cc(-c4cccc(Cl)c4)cs3)C2)cc1.O=C(O)C(F)(F)F (stereo not drawn) | 43
26 | Cc1nnc2c(NC(=O)NC3CCCC3)cc3cc(-c4ccc(CN5CCCCC5)cc4)ccc3n12 | 93
27 | COc1ccc2nc(C)cc(N/N=C/c3ccc([N+](=O)[O-])o3)c2c1 | 100
28 | Cc1cccc(C(=O)Nc2ccnc(N(C)CCCN(C)Cc3cccc(C#N)c3)c2)c1.O=C(O)C(F)(F)F | 12
29 | CCN1CCN(c2ccc(Nc3c4ccccc4nc4ccccc34)cc2)CC1 | 100
30 | COc1ccc2nccc([C@@H](O)CN3CCC(NCc4cn5cc(F)ccc5n4)CC3)c2c1.O=C(O)C(=O)O | 5
31 | CCN(CC)CCN(Cc1ccc(-c2ccc(C(F)(F)F)cc2)cc1)C(=O)Cn1c(CCc2cccc(F)c2F)nc(=O)c2ccc(C(F)(F)F)cc21.O=C(O)C(O)C(O)C(=O)O | 55
32 | O=C(O)C(F)(F)F.O=C1CCCN1CCCNCc1cccc(-c2ccc(-c3nc4ccccc4[nH]3)s2)c1 | 0
33 | CC1CCc2sc(-c3nnc(SC(C)C(=O)N4CCCC4)o3)cc2C1 (stereo not drawn) | 94
34 | Cc1cccc2nc(-c3ccc(-c4ccc(CNCCCNS(C)(=O)=O)cc4)s3)[nH]c12.O=C(O)C(F)(F)F | 4
35 | CCOc1cc(C(=O)NC2CCN(Cc3ccccc3)CC2)ccc1-c1nc2cc(Cl)ccc2[nH]1 | 84
36 | CCc1ccc(CN2CCC(NC(=O)c3ccc(-c4ccccc4F)s3)CC2)cc1.O=C(O)C(F)(F)F | 12
37 | O=C(Nc1ccsc1)Nc1cccc(-c2ccc(-c3nc4cc(C(F)(F)F)ccc4[nH]3)cc2)c1 | 36
38 | CCC(NC[C@@H](O)[C@H](Cc1ccccc1)NC(=O)c1cc(C2CCCC2)cc(N2CCCC2=O)c1)c1cccc(Cl)c1.Cl (stereo partly drawn) | 97
39 | CCC1(C)CC(CCNCc2ccccc2O)(c2ccccc2OC)CCO1.Cl (stereo not drawn) | 93

System: HepG2
Test: GSK_TCMDC: Percent inhibition of human HepG2 cell line. Test compounds present at 10uM.
Format: functional

Row | SMILES | Inhibition [%]
40 | OC(CNc1ccnc(Nc2ccc(Cl)cc2)n1)c1ccc(C(F)(F)F)cc1 (stereo not drawn) | 0
41 | CCCC(C)N(Cc1ccc(C(C)(C)C)cc1)C(=O)c1cccc(OC)c1 (stereo not drawn) | 9
42 | Cc1ccc(-n2nc3ccc(NC(=O)c4ccc([N+](=O)[O-])o4)cc3n2)cc1C | 20
43 | CCCC1(C)CSc2ccccc2C(c2ccccc2)N1 (stereo not drawn) | 60
44 | CC(=O)Nc1ncc(C(=O)Nc2cccc(-c3ccc(-c4nc5cc(C(F)(F)F)ccc5[nH]4)s3)c2)s1 | 90
45 | CC(=O)c1ccc(-c2ccc(C(=O)NCCCCN3CCC(c4ccc5c(c4O)CCCC5)CC3)cc2)cc1 | 87
46 | O=C(Nc1nc2cc(S(=O)(=O)NCCc3cccc(F)c3)ccc2n1CCCn1ccnc1)c1ccc(Cl)cc1.O=C(O)C(F)(F)F | 0
47 | Cc1cc(N/N=C/c2cccc([N+](=O)[O-])c2)c2cc(F)ccc2n1 | 3
48 | O=C(Cc1n[nH]c(=O)c2ccccc12)Nc1cccc(C(=O)Nc2cccc(C(F)(F)F)c2)c1 | 0
49 | Cc1ccc(Nc2nc(C)cc(NC3CCCC3)n2)cc1 | 33
50 | Nc1nccc2ccc(-c3ccc4nccn4c3)cc12.O=C(O)C(F)(F)F | 15
51 | Cc1nc2nc(N)nc(N)c2c(C)c1Cc1ccc(C(F)(F)F)cc1.Cl | 57
52 | Cc1cc(NCC(c2ccccc2)c2ccccc2)nc(NCC2CCCCC2)n1 | 12
53 | COc1ccc2nccc(N3CCC(CCNCc4cc5c(cn4)OCCO5)CC3)c2c1.Cl | 26
54 | COc1ccc(N(C)Cc2cnc3nc(N)nc(N)c3n2)cc1 | 15
55 | Br.CC1(C)NC(N)=NC(=N)N1OCCCOc1cc(Cl)ccc1Cl | 64
56 | O=C(O)C(F)(F)F.O=S(=O)(NCCN1CCCC1)c1cccc(-c2cccc(CNCCc3cccs3)c2)c1 | 30
57 | COc1ccc(-c2ccc(NC(=O)c3ccc(C#N)cc3)cc2)cc1CN1CCN(C)CC1.O=C(O)C(F)(F)F | 21
58 | COc1cc(NC(=O)C(c2ccc(Cl)cc2)C(C)C)cc(OC)c1OC (stereo not drawn) | 10
59 | COc1ccc(Br)cc1C1C2C(=O)N(c3ccc(Br)cc3)C(=O)C2C2(C(=O)O)CC(OCc3ccccc3)CN12 (stereo not drawn) | 16

Row | SMILES | Inhibition [%]
60 | CC(Cc1ccc(COc2ccc(CC(CO)NCCc3cccc(Cl)c3)cc2)cc1)NCCc1cccc(Cl)c1.Cl (stereo not drawn) | 99
61 | Cc1cnc(CN(Cc2ccc(-c3ccc(CNCCc4ccc(S(C)(=O)=O)cc4)cn3)cc2)C(=O)c2nn(-c3ccccc3)nc2C)cn1.O=C(O)C(F)(F)F | 11
62 | CC(C)c1cccc(OCC2CCN(c3ccc(C(=O)Nc4ccccc4)cn3)CC2)c1 | 9
63 | CC(=O)Nc1nc(C(=O)Nc2cccc(-c3ccc(-c4nc5ccccc5[nH]4)cc3)c2)cs1 | 88
64 | CC(C)c1ccc(CN2CCC(CNC(=O)c3cc(-c4cccc(Cl)c4)cs3)C2)cc1.O=C(O)C(F)(F)F (stereo not drawn) | 42
65 | Cc1nnc2c(NC(=O)NC3CCCC3)cc3cc(-c4ccc(CN5CCCCC5)cc4)ccc3n12 | 100
66 | COc1ccc2nc(C)cc(N/N=C/c3ccc([N+](=O)[O-])o3)c2c1 | 18
67 | Cc1cccc(C(=O)Nc2ccnc(N(C)CCCN(C)Cc3cccc(C#N)c3)c2)c1.O=C(O)C(F)(F)F | 1
68 | CCN1CCN(c2ccc(Nc3c4ccccc4nc4ccccc34)cc2)CC1 | 24
69 | COc1ccc2nccc([C@@H](O)CN3CCC(NCc4cn5cc(F)ccc5n4)CC3)c2c1.O=C(O)C(=O)O | 19
70 | CCN(CC)CCN(Cc1ccc(-c2ccc(C(F)(F)F)cc2)cc1)C(=O)Cn1c(CCc2cccc(F)c2F)nc(=O)c2ccc(C(F)(F)F)cc21.O=C(O)C(O)C(O)C(=O)O | 19
71 | O=C(O)C(F)(F)F.O=C1CCCN1CCCNCc1cccc(-c2ccc(-c3nc4ccccc4[nH]3)s2)c1 | 0
72 | CC1CCc2sc(-c3nnc(SC(C)C(=O)N4CCCC4)o3)cc2C1 (stereo not drawn) | 1
73 | Cc1cccc2nc(-c3ccc(-c4ccc(CNCCCNS(C)(=O)=O)cc4)s3)[nH]c12.O=C(O)C(F)(F)F | 13
74 | CCOc1cc(C(=O)NC2CCN(Cc3ccccc3)CC2)ccc1-c1nc2cc(Cl)ccc2[nH]1 | 10
75 | CCc1ccc(CN2CCC(NC(=O)c3ccc(-c4ccccc4F)s3)CC2)cc1.O=C(O)C(F)(F)F | 35
76 | O=C(Nc1ccsc1)Nc1cccc(-c2ccc(-c3nc4cc(C(F)(F)F)ccc4[nH]3)cc2)c1 | 45
77 | CCC(NC[C@@H](O)[C@H](Cc1ccccc1)NC(=O)c1cc(C2CCCC2)cc(N2CCCC2=O)c1)c1cccc(Cl)c1.Cl (stereo partly drawn) | 7
78 | CCC1(C)CC(CCNCc2ccccc2O)(c2ccccc2OC)CCO1.Cl (stereo not drawn) | 10
